Screening data from PubChem.
This is a sample that favours compounds with a hit; in the whole collection about 1.1% have one here.
CatL block: blocks human cathepsin L protease activity | P07711 | purified cathepsin L, fluorogenic substrate, fluorescence | inhibition, %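 (tested at 10 µM)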 | 58,000 tested, 0.17% active | AID 460; in the data active = inhibition above about 45%;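 note: 0% = enzyme with no compound and 100% = no enzyme blank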
Target sequence (P07711 114-288 limits assumed): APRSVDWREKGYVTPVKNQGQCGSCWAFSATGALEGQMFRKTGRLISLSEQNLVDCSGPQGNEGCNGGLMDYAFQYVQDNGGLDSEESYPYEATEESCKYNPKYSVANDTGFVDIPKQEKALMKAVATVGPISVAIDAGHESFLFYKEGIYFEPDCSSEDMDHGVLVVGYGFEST
Target sequence (P07711 292-333 limits assumed): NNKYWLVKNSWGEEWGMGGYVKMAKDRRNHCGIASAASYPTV
CatB mix inh: human cathepsin B inhibition by mixtures. P07858. inhibition, %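 (ten-compound pools at 5 µM per compound and 50 µM total)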. 62,000 tested, 0.06% active. Purified cathepsin B, AMC dipeptide fluorescence, compound mixtures. AID 488; in the data active = inhibition above about 22%, passing the limit was not always enough;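 note: 0% = enzyme without compound and 100% = no enzyme blank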
HER2 expr 66K: lowers expression of human Her2 kinase; P04626; SKBR-3 HER2 protein level, AlphaScreen, 18-24 h; stronger effect = lower value; HER2 level % of control, % at 10 µM; 65,000 tested, 0.69% active; AID 645;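 active = HER2 level under 5% of the carrier-only control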;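 note: 100% = DMSO carrier and 0% = 500 nM PU-H71 HSP90 inhibitor; lower value means stronger loss of Her2 protein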
CatB inh: inhibitors of human cathepsin B; purified cathepsin B, fluorogenic substrate, fluorescence; P07858; 63,000 tested, 0.1% active; inhibition, %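 (tested at 10 µM)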; AID 453; in the data active = inhibition above about 21%;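 note: 0% = enzyme with no compound and 100% = no enzyme blank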
CatS inh: blocks human cathepsin S protease activity | recombinant cathepsin S, AMC dipeptide fluorescence, pooled mixtures | 62,000 tested, 0.06% active | inhibition, %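 (tested at 5 µM per compound within 10-compound mixtures)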; in the data active = inhibition above about 32%, passing the limit was not always enough;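 note: 0% = enzyme without compound and 100% = blank without enzyme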
WNV protease inh: blocks West Nile virus NS2B-NS3 protease activity | WNV NS2B-NS3 protease, fluorogenic substrate Ex360/Em465; stronger effect = lower value | 65,000 tested, 0.18% active | z-score (concentration not given with the values) | AID 577; in the data active = z-score below about -3
Numbers without * were called inactive; ? = inconclusive; . = not tested or not shown.

SMILES	CatL block	CatB mix inh	HER2 expr 66K	CatB inh	CatS inh	WNV protease inh
Cc1c(C#N)c(N=CN(C)C)c(C(=O)c2ccccc2)n1-c1ccccc1	-1	0	112	2	-4	0.35
CC1CN(c2oc(COc3ccc(Cl)cc3Cl)nc2C#N)CC(C)O1 (stereo not drawn)	-1	8	-19*	-2	35	-0.33
O=C(C1CCN(c2nnc(-n3cccc3)s2)CC1)N1CCN(Cc2ccc3c(c2)OCO3)CC1	53*	-6	93	2	6	0.96
CC(=O)NC(=O)NC1OC(=O)C(Cl)=C1Cl (stereo not drawn)	25	?	69	21*	9	-1.2
Cc1ccc(-c2nnc3ccc(SC(C)C(=O)O)nn23)cc1 (stereo not drawn)	3	1	106	7	11	-1.3
CSc1nc(N2CCN(CCO)CC2)c2sc3nc(-c4ccco4)c4c(c3c2n1)CCC4	72*	-5	19	0	-1	-0.88
O=c1cc(CSc2ccccn2)[nH]c(=O)[nH]1	12	6	84	2	41*	0.54
CC1CCCN(C(=O)Cn2c(-c3nonc3N)nc3ccccc32)C1 (stereo not drawn)	18	6	-24*	6	-1	-1.1
C=CCOC(=O)C1=C(C)Nc2nnnn2C1c1cc(OC)ccc1OC (stereo not drawn)	3	3	-18*	2	2	0.24
CCOC(=O)CC(N)c1ccc2c(c1)OCO2 (stereo not drawn)	11	-2	-21*	-3	-3	-0.47
O=C(c1n[nH]c(=O)c2ccccc12)N1CCN(c2ccc(F)cc2)CC1	-4	7	97	0	0	0.11
O=C(NCCC1=CCCCC1)C1CCN(c2nnc(-n3cccc3)s2)CC1	.	3	95	4	2	0.11
CCc1nc(SCc2cccnc2)c(C#N)cc1C	-5	1	61	1	-6	0.33
